Data: PubChem BioAssay (NCATS)
Inconclusive results are not listed. Calls of active or inactive are those of the source. Unless noted, how the calls were made is not given here.

What was measured:
[1] = qHTS Assay for Identifying Gametocytocidal Compounds (AID 743244; active means well fitted curve in the direction sought with a large enough effect; further: potency means the concentration at half of the fitted maximal effect;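 on max response: on the % scale 0 is the no-effect control and ±100 the full control effect; actives lower the fluorescent signal which means gametocytes are killed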); details: P. falciparum 3D7 stage III-V gametocytes, alamarBlue, 72 h; max response: stronger effect = lower value
Method in brief: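 Stage III-V P. falciparum 3D7 gametocytes, 20,000 per well, were exposed to compounds for 72 h at 37C, 5% CO2. AlamarBlue was then added for 24 h and viability was read as fluorescence at Ex 525/Em 598 nm.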

[2] = qHTS profiling for inhibitors of Plasmodium falciparum (3D7) proliferation (AID 743322);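 further: infected erythrocytes exposed to compound for 72 h before lysis; 100% = DMSO vehicle wells and 0% = 0.29 µM artemisinin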; details: P. falciparum 3D7 proliferation; at 28.7 µM (top of the series) unless noted
Method in brief: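 Parasite DNA was quantified by SYBR Green I fluorescence (ex 485, em 535 nm) after overnight lysis in saponin/Triton buffer at room temperature. Cultures at 0.3% parasitemia and 2.5% hematocrit were first exposed to compound for 72 h at 37 C; signals were normalised to artemisinin (0.29 uM) and vehicle wells.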

[3] = qHTS profiling for inhibitors of Plasmodium falciparum (DD2) proliferation (AID 743323); details: lower = more inhibition; at 28.7 µM (top of the series) unless noted
Method in brief: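 SYBR Green fluorescence (ex 485, em 535 nm) of lysed cultures gives parasite DNA content; wells normalized to artemisinin (0.29 uM) and DMSO controls. Infected red cells: 0.3% parasitemia, 2.5% hematocrit, 72 h, 37 C.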

| Compound | max response [1] | remaining parasite growth % (stronger effect = lower value) [2] [%] | activity, percent of control [3] [%] | Potency [1] |
| --- | --- | --- | --- | --- |
| O=C(Nc1ccc(OC(F)(F)F)cc1)c1sccc1NCc1ccnc2ccccc12 | 8.87% (inactive) | 71.5 | 75.1 |  |
| CN(C)CC[C@H](CSc1ccccc1)Nc1ccc(S(=O)(=O)NC(=O)c2ccc(N3CCN(Cc4ccccc4-c4ccc(Cl)cc4)CC3)cc2)cc1[N+](=O)[O-] |  | 11.6 | 9.74 |  |
| CCOC(=O)[C@@H](N)CCC(=O)N[C@@H](CSCc1ccccc1)C(=O)N[C@@H](C(=O)OCC)c1ccccc1 |  | 51.1 | 92 |  |
| COc1c(C)cnc(Cn2cnc3c(Cl)nc(N)nc32)c1C |  | 40.5 | 31.4 | 23.5 µM (active) |
| CCCCOCCOc1nc(-c2ccc(C(=O)O)c(F)c2)sc1C | 43.8% (inactive) | 105 | 99.2 |  |
| O=C1C(CCC(O)c2ccc(F)cc2)C(c2ccc(O)cc2)N1c1ccc(F)cc1 (stereo unspecified) | 8.66% (inactive) | 18.4 | 83.7 |  |
| CC1=C[C@@H]2[C@@H]([C@@H](O)C[C@@]3(C)[C@H]2C[C@@H](C)[C@]3(O)C(=O)CO)[C@@]2(C)Cc3cnn(-c4ccccc4)c3C=C12 | -28.3% (inactive) | 0.407 | -0.0711 |  |
| C[C@@H](O[C@H]1OCCN(Cc2n[nH]c(=O)[nH]2)[C@@H]1c1ccc(F)cc1)c1cc(C(F)(F)F)cc(C(F)(F)F)c1 |  | 16.5 | 26.1 |  |
| O=C(O)c1ccc(O)c2ncc(N3CCOCC3)cc12 |  | 22.3 |  |  |
| CO[C@@H]1C(N(C)C(=O)c2ccccc2)C[C@H]2O[C@]1(C)n1c3ccccc3c3c4c(c5c6ccccc6n2c5c31)C(=O)NC4=O (stereo partly specified) |  | 110 | 103 |  |
| CNC(=O)c1cc(COc2nnc(Nc3ccc(Cl)cc3)c3ccoc23)ccn1 | 13% (inactive) | 54.7 | 68.5 |  |
| Clc1ccc(COC(Cn2ccnc2)c2ccc(Cl)cc2Cl)c(Cl)c1 (stereo unspecified) |  | -0.257 | -0.374 | 4.48 µM (active) |
| CN1C(=O)C(Cc2c[nH]c3ccccc23)NC1=S (stereo unspecified) | 15.9% (inactive) | 109 | 91.5 |  |
| Cc1nn(Cc2ccccc2Cl)c(C)c1CN(C)CC(O)COc1ccc(Cl)cc1 (stereo unspecified) |  | 29.8 | 18.1 |  |
| CC(C)Oc1cc(Nc2nc(N[C@@H](C)c3ccc(F)cn3)ncc2Cl)[nH]n1 |  | 3.18 | 5.44 | 2.35 µM (active) |
| OCCn1cc(-c2ccc3c(c2)CCC3=NO)c(-c2ccncc2)n1 | 8.08% (inactive) | 89.8 | 97.1 |  |
| C=C[C@@H]1CN2CCC1C[C@@H]2C(O)c1ccnc2ccc(OC)cc12 (stereo partly specified) |  | 2.76 | 2.53 |  |
| COc1cccc(OC)c1-c1cc(C(=O)NC2(C(=O)O)C3CC4CC(C3)CC2C4)nn1-c1ccnc2cc(Cl)ccc12 (stereo unspecified) | 42.4% (inactive) | 23.7 | 56.1 |  |
